Drawing on PubChem BioAssay (NCI), this text covers growth for 37 compounds.

“And” between values parts separate entries of the source, which are not always exact repeats. Equal entries are not always repeated. Compounds without any hit were thinned out: in the full panel of roughly 83,000, 20% have a hit.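 Assay: single dose, 48 h. Readout: percent growth (0 = no net growth; negative = cell death). Active: <10.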 Values without a mark were called inactive. The source made the active and inactive calls.

The test system of the test is MDA-MB-468 breast. Description: NCI-60 one-dose screen, 48 h (100 = growth as untreated, 0 = no growth, -100 = all killed). Particulars: 10 µM unless noted.
For `O=C(Nc1ccc(-c2nc(N3CCOCC3)c3cccn3n2)cc1)Nc1cccnc1`, the growth was -37.9% (active). The figure for `CN(C)CCS(=O)(=O)Nc1cc(-c2ccc3ncc(C#N)c(Nc4ccc(F)c(Cl)c4)c3c2)cnc1Cl` is -77.8% (active); for `CC(Nc1c(C#N)cnc2ccc(-c3cnc(N)nc3)cc12)c1ccccc1` (configuration not stated) it is -9.18% (active).

`CCO/C=N/C1=C(C#N)C(c2ccc(OC)cc2)c2sc3c(C)cccc3c2O1` (configuration not stated): the growth is -13% (active). Then `COC(=O)[C@]12CC[C@@H](C)[C@H](C)[C@@H]1C1=CC[C@@H]3[C@@]4(C)C(C=O)=C[C@@](C)(COC(C)=O)[C@@H]4C(=O)C[C@@]3(C)[C@]1(C)CC2`, with 33.6%. The figure for `Clc1ccc2[nH]cc(-c3nn4cc(-c5cccnc5)nc4s3)c2c1` is 98.1%.

As for `Oc1ccc(CNNc2ccnc3c(O)cccc23)c2cccnc12`, the growth was 64.3%.

For the compound `CN=C1C=CC(=C(c2ccc(N(C)C)cc2)c2ccc(N(C)C)cc2)C=C1`, the growth was -47.5% (active). The figure for `Cc1cc(NCc2cc(Nc3ccnc4cc(Cl)ccc34)ccc2F)nc(N2CCOCC2)n1` is 39.9%; for `O=C1c2cc3c(cc2-c2c1c1cc(Cl)c(Cl)cc1c(=O)n2CCCn1ccnc1)OCO3` it is -38.5% (active); for `Cc1cc(N(CCNc2ccnc3cc(Cl)ccc23)Cc2cccs2)nc(Cl)n1` it is -65.2% (active). The figure for `O=c1cc2oc3cc(O)c(O)cc3c(-c3ccccc3O)c-2cc1O` is 93.9%. The figure for `CCc1n(Cc2ccc3ccccc3n2)cc[n+]1Cc1ccc2ccccc2n1` is -30.1% (active); for `N#CCCCCCn1c2ccccc2c2c3c(c4c5ccccc5n(CCCCCC#N)c4c21)C(=O)N(O)C3=O` it is 87.8%; for `CCN=c1cc2sc3cc(NCC)c(C)cc3nc-2cc1C` it is 30.7%. With `CCCCCN(CCCCC)C(=O)C(CCC(=O)O)NC(=O)c1ccc(Cl)c(Cl)c1` (configuration not stated), the growth is 106%. The figure for `O=C(Nc1ccc(C2=NCCCN2)cc1)Nc1ccc(C2=NCCCN2)cc1` is 42.2%; for `O=C1CS/C(=N\Nc2cc(=O)[nH]c3ccccc23)N1c1ccccc1` it is 96.9%; for `CCNC(=O)N1CCc2c(Cl)c3c(c(OC)c2[C@@H]1[C@H]1OCc2c1ccc(OC)c2OC)OCCO3` it is -8.07% (active). Then `CCN(CC)CCN1C(=O)c2c(c3c4ccccc4[nH]c3c3ccc4ccccc4c23)C1=O`, with 79.5%; and `Cc1nc(-c2ccccc2)cc2c(O)c(C(=O)N/N=C/c3ccc(N(C)C)cc3)[nH]c(=O)c12`, with 77.6%; and `NC1=NC2(CCCC2)N(c2ccc(S(=O)(=O)Nc3nccs3)cc2)C(N)=N1`, with 90.7%.

For the compound `COc1cc(CNC(=O)CCSc2nc3ccccc3c(=O)n2Cc2cc(OC)c(OC)c(OC)c2)cc(OC)c1OC`, the growth is 1.82% (active). Consider `ClC1C2CC(c3ccccc32)C1Cl` (configuration not stated), for which the growth is 104%. The figure for `CCCN(CCC)C(=O)c1ccc(C)cc1` is 96.3%. On to `O=C1/C(=C/c2ccc(O)c(O)c2)COc2ccc(-c3ccccc3)cc21`, for which the growth is 6.16% (active). Then `CC1(C)CCCN1CCCN1c2ccccc2Sc2ccc(Cl)cc21`, with 37.6%; and `O=C1C(Cl)=C(Nc2ccc(S(=O)(=O)N3CCOCC3)cc2)C(=O)c2ccccc21`, with 74.1%; and `CCOC(=O)C1=C(C)N=C2SC=C(c3ccc(F)cc3)N2[C@H]1c1cn(-c2ccccc2)nc1-c1ccc(Cl)cc1`, with 91.1%.

As to `COc1ccc(-c2nn(-c3ccccc3)cc2/C=C2\SC(=O)NC2=O)cc1`, the growth is 107%. Then `C=C(C)[C@@H]1CC[C@]2(C(=O)N3CCOCC3)CC[C@]3(C)[C@H](CC[C@@H]4[C@@]5(C)C/C(=C/c6ccncc6)C(=O)C(C)(C)[C@@H]5CC[C@]43C)[C@@H]12`, with 21.4%. The figure for `Oc1ccc(Cl)cc1-c1cc(-c2ccc(Cl)cc2)n[nH]1` is 8.55% (active); for `C/C(=C(/c1ccc(O)cc1)c1ccc(OCCN(C)C)cc1)c1ccccc1` it is 58.4%; for `CC(C)c1ccc(Cn2ccc3c4c(N)nc(NC5CC5)nc4ccc32)cc1` it is -76% (active). The figure for `CCn1cc(C2=C(c3cn(C)c4ncccc34)C(=O)NC2=O)c2cccnc21` is 37.2%. For `CCOC(=O)c1csc(N)n1`, the growth is 95.6% and 91.5%. Regarding `COc1ccc(/C=C/C(=O)c2ccc(NC(=O)CSc3nnc(-c4ccc5nc(-c6ccc(Cl)cc6)[nH]c5c4)o3)cc2)cc1`, the growth is 110%.
